# Experimental data published in a collection of fitness landscapes (doi:10.1126/science.1257360).
# In all, about 140,000 sequences were measured (“enrichment ratio after two sorts for PhoP signalling”: median about 0, highest 2% from about 11 on). This excerpt belongs to a sample that is enriched for the highest values.
# B1: PhoQ; a variant is named by its letters at X, in order, P23837 (parent)
# chain: MKKLLRLFFPLSLRVRFLLATAAVVLVLSLAYGMVALIGYSVSFDKTTFRLLRGESNLFYTLAKWENNKLHVELPENIDKQSPTMTLIYDENGQLLWAQRDVPWLMKMIQPDWLKSNGFHEIEADVNDTSLLLSGDHSIQQQLQEVREDDDDAEMTHSVAVNVYPATSRMPKLTIVVVDTIPVELKSSYMVWSWFIYVLSANLLLVIPLLWVAAWWSLRPIEALAKEVRELEEHNRELLNPATTRELTSLVRNLNRLLKSERERYDKYRTTLTDLTHSLKTPLXXLQXXLRSLRSEKMSVSDAEPVMLEQISRISQQIGYYLHRASMRGGTLLSRELHPVAPLLDNLTSALNKVYQRKGVNISLDISPEISFVGEQNDFVEVMGNVLDNACKYCLEFVEISARQTDEHLYIVVEDDGPGIPLSKREVIFDRGQRVDTLRPGQGVGLAVAREITEQYEGKIVAGESMLGGARMEVIFGRQHSAPKDE
# Variants of: B1
# Assay: enrichment ratio after two sorts for PhoP signalling (ratio (wild type AVST 3.29)); higher = more functional
# Conditions: with PhoP (E. coli)
row,Variant,enrichment ratio
1,SRSM,0.977
2,FCSM,0.747
3,SCSM,14.5
4,SMHF,≤ 0.25
5,SQSM,15.9
6,NSSM,0.911
7,SMSM,12.4
8,SMSF,5.95
9,SSSM,14.8
10,SDSM,1.33
11,SSSF,10
12,SCSF,9.85
13,SGVE,≤ 0.25
14,SWGV,≤ 0.25
15,IDET,≤ 0.25
16,RIHD,≤ 0.25
17,LNHQ,≤ 0.25
18,IEMK,≤ 0.25
19,EVHQ,≤ 0.25
20,KSSM,≤ 0.25
21,MMSM,7.2
22,NVSM,≤ 0.25
23,SGSF,1.84
24,TTSM,14.8
25,YTSM,1.02

row,Variant,enrichment ratio
1,SPSM,≤ 0.25
2,KQSM,≤ 0.25
3,SGSM,12.7
4,TVSM,37.3
5,TSSM,24.4
6,KQAV,≤ 0.25
7,DAHD,≤ 0.25
8,QSHT,≤ 0.25
9,PIQW,≤ 0.25
10,FMCI,≤ 0.25
11,MYGI,≤ 0.25
12,ICFI,≤ 0.25
13,VCSA,≤ 0.25
14,YCHV,≤ 0.25
15,HSSA,≤ 0.25
16,SMEV,≤ 0.25
17,GVAK,11.7
18,GVAM,15.2
19,GVPM,≤ 0.25
20,GVTM,8.91
21,MVAM,39.4
22,NVAK,≤ 0.25
23,MVPM,≤ 0.25
24,MVAK,5.7
25,MVWM,0.553

row,Variant,enrichment ratio
1,SAME,0.508
2,WCYN,≤ 0.25
3,KFKF,≤ 0.25
4,GTRF,≤ 0.25
5,TSNL,12.5
6,FSNL,≤ 0.25
7,KSNN,≤ 0.25
8,KSNL,≤ 0.25
9,TSNN,12.2
10,LCNN,≤ 0.25
11,LVAI,≤ 0.25
12,NFCN,≤ 0.25
13,KCSV,≤ 0.25
14,TCAH,11.7
15,KCEF,≤ 0.25
16,VEEF,≤ 0.25
17,TCSV,17.7
18,VCAH,≤ 0.25
19,KCAV,≤ 0.25
20,TCEF,13.2
21,TCAV,13.4
22,HVSV,≤ 0.25
23,TCAE,≤ 0.25
24,KCAH,≤ 0.25
25,SLYY,≤ 0.25

row,Variant,enrichment ratio
1,DQFN,≤ 0.25
2,RPHE,≤ 0.25
3,SDPC,≤ 0.25
4,FRSR,≤ 0.25
5,TCLS,7.88
6,TCAS,12.2
7,FCAS,≤ 0.25
8,TCLA,11.9
9,TCGY,20.3
10,KCSM,≤ 0.25
11,TCNY,9.63
12,TCVP,≤ 0.25
13,TCLT,4.19
14,TCSM,18.9
15,KCAS,≤ 0.25
16,VCSM,3.67
17,RVLR,≤ 0.25
18,ENDI,≤ 0.25
19,MVRF,≤ 0.25
20,HGLK,≤ 0.25
21,GGGP,≤ 0.25
22,KHVK,≤ 0.25
23,HVSC,≤ 0.25
24,TCSC,12.3
25,TCAN,25.6

row,Variant,enrichment ratio
1,TCMT,14.5
2,KCSC,≤ 0.25
3,TCIT,≤ 0.25
4,KCLK,≤ 0.25
5,FCAN,≤ 0.25
6,KCAN,≤ 0.25
7,FCLK,1.84
8,VCMT,≤ 0.25
9,TCLK,13.1
10,NFFS,≤ 0.25
11,FFPR,≤ 0.25
12,DMHV,≤ 0.25
13,ETAR,≤ 0.25
14,KLGR,≤ 0.25
15,VCAQ,≤ 0.25
16,FCSN,≤ 0.25
17,TCTQ,21.4
18,KCSN,≤ 0.25
19,TCGD,20.3
20,LSTQ,≤ 0.25
21,TCDD,≤ 0.25
22,TCYD,≤ 0.25
23,TCSN,20
24,KCAQ,≤ 0.25
25,TCAQ,15.5

row,Variant,enrichment ratio
1,TCTW,10.8
2,HFQA,≤ 0.25
3,FHFW,≤ 0.25
4,KCDC,≤ 0.25
5,TKEF,≤ 0.25
6,SVFR,0.428
7,SAGS,3.14
8,SRYF,≤ 0.25
9,IHVG,≤ 0.25
10,LNTP,≤ 0.25
11,NEMN,≤ 0.25
12,TALV,10.2
13,EMAS,≤ 0.25
14,ESQI,≤ 0.25
15,KCSA,≤ 0.25
16,HVSY,≤ 0.25
17,TCSA,18.5
18,TCSY,13.3
19,TCGF,12.5
20,TCHF,8.33
21,KCSY,≤ 0.25
22,FCSA,≤ 0.25
23,TCAK,11.2
24,KCAK,≤ 0.25
25,VCAK,≤ 0.25

row,Variant,enrichment ratio
1,VEGF,≤ 0.25
2,YCQN,≤ 0.25
3,DLMC,≤ 0.25
4,PANG,≤ 0.25
5,THES,≤ 0.25
6,THGV,1.56
7,PMKY,≤ 0.25
8,TLGR,≤ 0.25
9,GLIF,≤ 0.25
10,TCWI,1.27
11,KCSL,≤ 0.25
12,TCSL,16.4
13,ACSL,16.6
14,TCNS,16.1
15,KCCL,≤ 0.25
16,GQSL,≤ 0.25
17,VECL,2.59
18,FCSL,0.351
19,ACGL,2.96
20,TCCL,13.8
21,TCDS,1.7
22,IIGM,≤ 0.25
23,QKHF,≤ 0.25
24,LRCK,≤ 0.25
25,NVPP,≤ 0.25

row,Variant,enrichment ratio
1,APIR,≤ 0.25
2,AWVY,≤ 0.25
3,ELQD,≤ 0.25
4,SGPP,≤ 0.25
5,HHVH,≤ 0.25
6,TICC,2.66
7,KPAP,≤ 0.25
8,AQWF,≤ 0.25
9,TCVA,≤ 0.25
10,TCSS,15
11,TCAY,14.1
12,TCYI,1.36
13,TCSR,5.34
14,TCDT,≤ 0.25
15,KCAY,≤ 0.25
16,TCAT,14.5
17,TCSK,13.7
18,TCNT,7.62
19,FCSS,≤ 0.25
20,KCSS,≤ 0.25
21,LFWM,≤ 0.25
22,NNTR,≤ 0.25
23,IGVH,≤ 0.25
24,WSVN,≤ 0.25
25,HDQK,≤ 0.25

row,Variant,enrichment ratio
1,LDIL,≤ 0.25
2,MIIK,≤ 0.25
3,TCHE,≤ 0.25
4,FCLN,3.94
5,TCIE,≤ 0.25
6,TCNE,19.6
7,TCAG,12.5
8,FCLC,7.16
9,VCLC,2.94
10,FCAG,≤ 0.25
11,TCLN,13.6
12,KCAG,≤ 0.25
13,TCLC,23.4
14,VCLN,2.29
15,FAWY,≤ 0.25
16,SDGA,≤ 0.25
17,GPWK,≤ 0.25
18,LRLK,≤ 0.25
19,SNTI,10.1
20,MHKW,≤ 0.25
21,IAWT,≤ 0.25
22,DASW,≤ 0.25
23,TCEG,≤ 0.25
24,GWNG,≤ 0.25
25,QLVN,≤ 0.25

row,Variant,enrichment ratio
1,FINA,≤ 0.25
2,ENVY,≤ 0.25
3,FCSI,≤ 0.25
4,VEGI,≤ 0.25
5,TCSG,26.2
6,TCGI,25
7,TCIL,≤ 0.25
8,TCSI,23.8
9,TCNL,4.28
10,KCSG,≤ 0.25
11,GMGI,≤ 0.25
12,VCSG,0.44
13,KCSI,≤ 0.25
14,TCGL,13.5
15,MHTY,≤ 0.25
16,LARC,≤ 0.25
17,RLPH,≤ 0.25
18,TNFS,≤ 0.25
19,RRNI,≤ 0.25
20,GIHS,≤ 0.25
21,YGWR,≤ 0.25
22,KELF,≤ 0.25
23,LMEL,≤ 0.25
24,FVVT,≤ 0.25
25,HNCQ,≤ 0.25

row,Variant,enrichment ratio
1,KTSH,≤ 0.25
2,QHHI,≤ 0.25
3,GMRC,≤ 0.25
4,TCVT,≤ 0.25
5,KSND,≤ 0.25
6,KCST,≤ 0.25
7,TCST,24.9
8,HVST,≤ 0.25
9,TCND,20.6
10,MCTV,≤ 0.25
11,EWLV,≤ 0.25
12,MTFH,3.3
13,QYHL,≤ 0.25
14,YKTG,≤ 0.25
15,SMFS,≤ 0.25
